# In all, about 33,000 sequences were measured (“normalized occupancy”: median about 0.075, highest 2% from about 0.095 on). This is one part of a sample in which the highest values are shown more often than they occur.
# Molecular target: MaxL homodimer (Homo sapiens, UniProt P61244 1-160)
# Test: universal protein-binding microarray (PBM); PBS-based mixture, 10 nM His-tagged protein dimer, 2% milk, 200 ng/uL BSA, 50 ng/uL salmon testes DNA, 0.02% TX-100; detection with Alexa 488 anti-His antibody;; high values mean tight binding
# Settings: protein: recombinant; tags: C-terminal His-tag (pET21a); chain copies: 2; dsDNA, one strand shown
# Procedure, shortened: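 Binding occupancy is a fluorescence intensity normalised to the intensity of the highest-ranked sequence word. Those intensities came from 8-mers on Agilent 4 x 44 K 'all 10-mer' universal arrays incubated with 10 nM His-tagged protein dimer. Bound protein was detected with 10 ng/μL fluorophore-conjugated anti-His antibody before scanning on a GenePix 4400A.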
# Sequence of MaxL homodimer (P61244 whole entry): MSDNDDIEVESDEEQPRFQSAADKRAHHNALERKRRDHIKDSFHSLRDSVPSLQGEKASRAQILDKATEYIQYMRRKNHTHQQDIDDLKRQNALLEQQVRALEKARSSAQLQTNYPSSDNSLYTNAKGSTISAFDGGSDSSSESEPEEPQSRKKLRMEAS
row,Sequence,binding signal [normalized occupancy]
1,AACCACGT,0.123
2,GAACGCTA,0.0771
3,CACGCGTC,0.119
4,CCACACGC,0.0953
5,ATGACAGC,0.0803
6,ACCACGAT,0.0936
7,CACCTGAG,0.0741
8,CTACGCGC,0.0727
9,AAACAGCA,0.0759
10,ATGCGTTG,0.0816
11,ACTGTGAT,0.0734
12,CGCGTTTC,0.0778
13,AGCCCAAA,0.0722
14,GAACATTA,0.0812
15,CCATATGC,0.1
16,CGCATGGC,0.127
17,TAGGAAAA,0.0729
18,CGAATGCG,0.0744
19,AAGGAAAG,0.0804
20,AAACGTAA,0.0743
21,TACGGGCA,0.0723
22,CATCTCTA,0.0817
23,ATTGTAAC,0.0837
24,TCGTGGCA,0.0869
25,GGTAACCA,0.0775

row,Sequence,binding signal [normalized occupancy]
1,ATAGTGAA,0.0751
2,AACGTTGA,0.0764
3,AGCTGTTA,0.0759
4,TCGTAAAA,0.0794
5,AGTCGTAT,0.0756
6,ACGTGTTA,0.109
7,ATGCGAGG,0.0841
8,CTATTAAC,0.0779
9,ACACATCA,0.0839
10,CCTCCTCC,0.0782
11,ATCACGTC,0.0875
12,GTATATCA,0.0787
13,GATGCCCA,0.0798
14,CGACATGA,0.0858
15,GTTACGTA,0.0751
16,ACGCACGT,0.0986
17,AATGGTTA,0.0807
18,GGTGGGAC,0.0719
19,GGCATGAC,0.0858
20,CTTCATGC,0.0794
21,CAAGTGTG,0.086
22,TATGCATA,0.0811
23,GCTAAATA,0.079
24,CCGTGAAG,0.0739
25,GGTACCCA,0.0727

row,Sequence,binding signal [normalized occupancy]
1,ATCGCATC,0.0742
2,CATTAGAA,0.0752
3,GTACGGGA,0.0747
4,AGTGTCAT,0.0822
5,AACGTGGT,0.125
6,CACGCACG,0.096
7,AATGTGGG,0.0907
8,ACAAAGGG,0.0742
9,AGAGATAA,0.0771
10,CTTCTATC,0.0768
11,ACCGTGTA,0.0779
12,ATGCGTGG,0.106
13,CACGGGGG,0.101
14,AGTCATGA,0.0829
15,CGCAACTA,0.0738
16,CGCGTCGA,0.0756
17,ATGTGCGC,0.0928
18,AAGCATCC,0.0817
19,CATGTCGG,0.088
20,CCTGGGAC,0.0732
21,ACACGTCG,0.0849
22,ACATGGTC,0.104
23,CATGGGAA,0.0896
24,AGTATGTG,0.081
25,GCACGTGC,0.834

row,Sequence,binding signal [normalized occupancy]
1,ACGTGTTC,0.104
2,GAACTAAC,0.0734
3,ATCACGTA,0.0829
4,AAAGTGGT,0.0721
5,TGAGATAA,0.0797
6,GATGACAA,0.0764
7,CACCTGGA,0.0905
8,CACATGTA,0.147
9,ACCACGTA,0.0816
10,CATCACGA,0.0811
11,AAACAGTA,0.0764
12,CGCGCACA,0.0822
13,AAAGGACT,0.076
14,ACCACATG,0.192
15,CGTGGTCA,0.102
16,ATGTCACC,0.08
17,CGTAATTC,0.0757
18,CGAGATGC,0.078
19,TCATGCCA,0.0861
20,ATGTTTGG,0.0806
21,CATGAGGC,0.109
22,GATGTAGA,0.0799
23,ACATAGCA,0.0807
24,ACAACTAA,0.0755
25,CCAAGCTA,0.0731

row,Sequence,binding signal [normalized occupancy]
1,AATGCAGG,0.08
2,ACCATAAG,0.0853
3,ACCACGCC,0.102
4,GGTGGTAA,0.0793
5,CCTATGCG,0.0749
6,CCTTCCCA,0.0748
7,CGTGCTGA,0.095
8,TCACGTCA,0.0819
9,AGCTATAA,0.0785
10,CAGTACTA,0.0775
11,GCACATGA,0.12
12,CAGTTGCA,0.0721
13,GGACCCCA,0.0794
14,AAAGAGCA,0.0761
15,ACCTCGTA,0.0827
16,AGTAGGAT,0.076
17,AACGGTTG,0.0768
18,ATTATGAC,0.0798
19,CCTCATGA,0.0951
20,AATAGTGC,0.0733
21,AACGTGCC,0.096
22,ACAGGTTG,0.0821
23,CAGCAGAG,0.0727
24,GCGTGCTA,0.117
25,CCGCACGA,0.0824

row,Sequence,binding signal [normalized occupancy]
1,AGAACGTA,0.0742
2,CTCAAGTC,0.0771
3,ACAGCACG,0.0906
4,AAGCACGC,0.0949
5,CTTATAGA,0.0769
6,ATGCGTAG,0.0832
7,CGTGCTTC,0.0896
8,ATACGCAG,0.0734
9,CACACGTA,0.0925
10,ATGTGGAC,0.0955
11,AGGCGAGG,0.0752
12,GCGTGATA,0.1
13,GATTTTTA,0.0759
14,CTCCACGC,0.101
15,CCCACGGC,0.0782
16,AAGCATTA,0.082
17,GATATGGC,0.0846
18,ACATATCC,0.0835
19,CGCATAGC,0.0734
20,AGGTGGGC,0.0818
21,AAACAGTG,0.0728
22,ACCCACGA,0.0913
23,GGCATGGA,0.0929
24,AACGTGAC,0.109
25,AGTGCGCC,0.0735

row,Sequence,binding signal [normalized occupancy]
1,AAGCGTGC,0.104
2,CGGCATGA,0.0962
3,AGCACGAA,0.0827
4,ACTATTCG,0.0759
5,CAGCATGA,0.106
6,AATGTGTA,0.0864
7,ATGCCAAC,0.0785
8,CACGAGCG,0.082
9,CTCGTTTC,0.0748
10,GAGAACTA,0.0732
11,ATGTCAAT,0.0778
12,CTCGCACC,0.0733
13,ACCACAGG,0.0732
14,CACGTAAG,0.0796
15,GCCCACGA,0.0823
16,CCCCCACA,0.0839
17,GACGTTAC,0.0746
18,ACATGCCC,0.099
19,AATGTGAA,0.0782
20,ATGTGTGG,0.0891
21,AGCATGCA,0.114
22,CTCATGTC,0.0928
23,CAGACCCC,0.085
24,AAGCGTGG,0.121
25,GCATGGCC,0.0963

row,Sequence,binding signal [normalized occupancy]
1,CTCCACGA,0.0817
2,CGGTACAC,0.0815
3,ATGAGAGC,0.078
4,ACATGTAC,0.0958
5,AACACGTG,0.706
6,GTCATGAC,0.0806
7,ACACGCAT,0.0976
8,ACGGCATG,0.103
9,ACCATGGT,0.0862
10,GAAAGCGC,0.0724
11,CGATTAAG,0.0743
12,AGGTAACC,0.0749
13,CAGCGTGG,0.129
14,ATATGCTG,0.0875
15,ATGCGCGA,0.0781
16,GCACCTTA,0.0768
17,CAACTATG,0.0846
18,CTCATGAG,0.0946
19,CTATGGCA,0.0779
20,CAACAATC,0.0759
21,AAATGTAA,0.0834
22,TCATGGCA,0.0816
23,CAGCATCG,0.0732
24,CAACATTA,0.0824
25,CTGTGTGA,0.0738

row,Sequence,binding signal [normalized occupancy]
1,CCTCGTTA,0.0752
2,CTCAACAA,0.0728
3,AGCATTCC,0.0752
4,ATAGATGC,0.075
5,AAGCGTGA,0.0961
6,AACACGTC,0.0786
7,GCATAAGA,0.0799
8,CAAGCGAA,0.0755
9,ACGGTAGA,0.0739
10,ACAACACC,0.0812
11,GGCGTGAC,0.0927
12,CTCGATAC,0.0749
13,ACGACGTG,0.0963
14,ACCTGTAA,0.0823
15,AGAACAAT,0.0787
16,CACACGCG,0.124
17,AATGGGGA,0.0809
18,GGGTTCTA,0.0754
19,CATGTACG,0.0957
20,ACCATGAA,0.0755
21,ACCGTGGC,0.0752
22,CGCTTATA,0.0805
23,ACGCCACG,0.0993
24,ACACGTGT,0.545

# — publication PMC4242493, “Sequence specificity incompletely defines the genome-wide occupancy of Myc”
